Whole data set: some 16,000 sequences, median “Z-score” near -0.37, cut for the highest 2% near 3.1. The list comes from a sample in which the highest values are over-represented; it also holds similar and randomly drawn sequences.

This note sets out measurements from the supplement of paper PMC5499739.

The assay deals with RBM10 RRM1-ZnF-RRM2 (GST-tagged construct). Briefly: RNAcompete 7-mer binding Z-score; higher = stronger binding preference. Put shortly: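 GST-tagged RBM10 constructs (20 pmol) and a designed pool of 241 399 RNAs up to 41 nt (1.5 nmol) were allowed to bind for 30 min at 4°C in 1 ml Hepes pH 7.8 buffer with glutathione Sepharose beads. After four 2-min washes at 4°C, bound RNA was identified by microarray hybridisation. Enrichment was scored per heptamer motif as a one-sided Z-score across the probes containing it.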
Consider AGCAGGU, for which the “RNAcompete 7-mer binding Z-score” value is 1.74.
As for GGGUAUC, the figure is 2.16.
Consider GGUGAAA, for which the “RNAcompete 7-mer binding Z-score” value is 1.83.
Regarding CGAGGGC, the “RNAcompete 7-mer binding Z-score” value worked out at 1.41.
The value for AGGGUGG was 3.88; that for GAGACCG was -0.0452; that for UUGGGAU was 1.9.
As for CACAAGA, the “RNAcompete 7-mer binding Z-score” value was -0.391.
For UAUGGGA, the “RNAcompete 7-mer binding Z-score” value was determined as 2.76.
As for GAUGGGA, the “RNAcompete 7-mer binding Z-score” value came to 3.8.
The value for GGAGGGU was 3.8; that for CAUUUCU was -0.872.
Turning to GGGAGGA, the “RNAcompete 7-mer binding Z-score” value turned out to be 3.24.
For the sequence ACUCACG, the “RNAcompete 7-mer binding Z-score” value is -0.708.
Turning to CGAGAGG, the “RNAcompete 7-mer binding Z-score” value is 1.46.
In the case of GCUGGGU, the “RNAcompete 7-mer binding Z-score” value amounted to 1.78.
For the sequence UGUGGGA, the “RNAcompete 7-mer binding Z-score” value is 2.96.
With GUGAGGC, the “RNAcompete 7-mer binding Z-score” value is 1.86.
The value for GCUUAAG was -0.439.
The value for CCAGGGG was 1.43; that for AGGGGAA was 3.56; that for AGGGUAG was 3.71.
The value for AGUAAGU was 0.188; that for UCGAGUU was -0.482.
In the case of GGUGGCA, the “RNAcompete 7-mer binding Z-score” value was 2.34.
The value for AUUAUCG was -0.402; that for CAGUGGG was 2.93; that for CGACGUG was 0.25.
For GUAGGAC, the “RNAcompete 7-mer binding Z-score” value is 1.86.
In the case of CCAAGGG, the “RNAcompete 7-mer binding Z-score” value is 1.05.
Turning to GCGGGAG, the “RNAcompete 7-mer binding Z-score” value is 2.64.
As for GGACAGA, the “RNAcompete 7-mer binding Z-score” value amounted to 1.44.
The value for UAGGGAA was 3.46; that for GACCGAU was -0.479.
Take UAAGGUG: the “RNAcompete 7-mer binding Z-score” value is 2.07.
Consider GUAGAGG, for which the “RNAcompete 7-mer binding Z-score” value is 4.02.
Turning to AUGGGCU, the “RNAcompete 7-mer binding Z-score” value is 1.51.
Turning to CUAGAUU, the “RNAcompete 7-mer binding Z-score” value was -0.661.
As to UGGGGCA, the “RNAcompete 7-mer binding Z-score” value turned out to be 3.52.
On to GAUGGUG, for which the “RNAcompete 7-mer binding Z-score” value was 2.77.
As for UAUGGAA, the figure is 1.22; as for CGGGUGG, 3.24; as for AAAUGGA, 3.34.
As for UUGAGGC, the “RNAcompete 7-mer binding Z-score” value amounted to 0.341.
AGGGGGU: the “RNAcompete 7-mer binding Z-score” value came out at 3.03.
On to ACAUAUC, for which the “RNAcompete 7-mer binding Z-score” value was -0.526.
Regarding GUUCUCU, the “RNAcompete 7-mer binding Z-score” value was -0.788.
GUGGGGC: the “RNAcompete 7-mer binding Z-score” value turned out to be 3.47.
Regarding CGGAGGG, the “RNAcompete 7-mer binding Z-score” value is 2.92.
For UUGACGG, the “RNAcompete 7-mer binding Z-score” value is 0.399.
Take AUAAGGA: the “RNAcompete 7-mer binding Z-score” value was 2.16.
Take AUGGGUC: the “RNAcompete 7-mer binding Z-score” value was determined as 2.15.
As for AAAGGGC, the “RNAcompete 7-mer binding Z-score” value was 2.89.
As for CUUCCAU, the “RNAcompete 7-mer binding Z-score” value was -0.799.
Regarding ACAAUCU, the “RNAcompete 7-mer binding Z-score” value turned out to be -0.795.
On to ACGGGUU, for which the “RNAcompete 7-mer binding Z-score” value is 2.32.
GGGGAAG: the “RNAcompete 7-mer binding Z-score” value was determined as 3.91.
The value for GAGGGGU was 3.64.
As to ACCUCCG, the “RNAcompete 7-mer binding Z-score” value amounted to -0.737.
As to UGGUACA, the “RNAcompete 7-mer binding Z-score” value was 0.949.
The value for AGGAGGA was 2.22; that for CACGUGC was -0.428.
The value for GAAGGAU was 3.32; that for GGACCGU was 0.0532; that for GGGUAGC was 2.69.
As for GUAGGUA, the figure is 2.25; as for CGGAUAU, 0.348.
On to GAUUCCA, for which the “RNAcompete 7-mer binding Z-score” value is -0.519.
As to AGGUUGU, the “RNAcompete 7-mer binding Z-score” value is 0.691.
On to AUGGGUA, for which the “RNAcompete 7-mer binding Z-score” value stood at 3.71.
In the case of GGGAACG, the “RNAcompete 7-mer binding Z-score” value came out at 3.86.
As to AGUGGUG, the “RNAcompete 7-mer binding Z-score” value is 2.24.
Turning to GAAAAUG, the “RNAcompete 7-mer binding Z-score” value was 1.46.
Consider AAGGUUU, for which the “RNAcompete 7-mer binding Z-score” value stood at 2.37.
Consider UCUGUUA, for which the “RNAcompete 7-mer binding Z-score” value was -0.795.
AUUGGGU: the “RNAcompete 7-mer binding Z-score” value is 2.74.
On to CGCGAGG, for which the “RNAcompete 7-mer binding Z-score” value was 0.833.
Turning to CCGGACC, the “RNAcompete 7-mer binding Z-score” value was determined as -0.712.
Take AAGAGGG: the “RNAcompete 7-mer binding Z-score” value amounted to 3.05.
Regarding GCCAUCG, the “RNAcompete 7-mer binding Z-score” value was -0.646.
On to UCUCCCA, for which the “RNAcompete 7-mer binding Z-score” value came to -0.697.
Take UGUGGUG: the “RNAcompete 7-mer binding Z-score” value worked out at 1.57.
With GGUUAGC, the “RNAcompete 7-mer binding Z-score” value was 1.03.
As for AUGCGCG, the “RNAcompete 7-mer binding Z-score” value stood at -0.0889.
For GCGGUGU, the “RNAcompete 7-mer binding Z-score” value is 0.96.
In the case of GAUGAGG, the “RNAcompete 7-mer binding Z-score” value is 3.6.
As to UCGGAAC, the “RNAcompete 7-mer binding Z-score” value is 0.0532.
On to CUGGGAG, for which the “RNAcompete 7-mer binding Z-score” value was found to be 1.4.
With GAAUGGU, the “RNAcompete 7-mer binding Z-score” value was 2.65.
Turning to CUUAAAC, the “RNAcompete 7-mer binding Z-score” value was -0.646.
Turning to AGGUAGC, the “RNAcompete 7-mer binding Z-score” value was 0.862.
As for AAGGCAA, the “RNAcompete 7-mer binding Z-score” value is 1.95.
